Results reported in PubChem BioAssay (Tox21).
Inconclusive results are not listed. A number with no mark means an inactive call. Active and inactive are the calls of the source. The call rests on the fitted dose curve; in most records, active means well fitted cell-killing curve with a large enough effect in the repeat runs; inconclusive means weak or mixed curves; inactive means flat fitted curve, though single readings scatter.

Experiment: qHTS assay to identify small molecule antagonists of the estrogen related receptor (ERR) signaling pathway - cell viability counter screen (AID 1224818);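 further: viability measured after 17.5 h of compound exposure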
Settings: ERR reporter cell line viability counter screen; series mostly up to 46.1 µM; viability change, negative = cytotoxic: at the top concentration
How it was run: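 ERR reporter cells plated 6 h at 37 C/5% CO2, then compounds in DMSO pin-transferred and incubated 17.5 h at 37 C. Viability read as CellTiter-Fluor fluorescence after 30 min at 37 C.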
On the % scale 0 is the no-effect control and ±100 the full control effect; potency means the concentration at half of the fitted maximal effect.

Row | SMILES | viability change, negative = cytotoxic [%] | Potency
1 | COc1cc(CNC(=O)CCCCCCC(C)C)ccc1O | 13.7 | 
2 | Cc1cccc(/C=C/c2ccccc2)n1 | 5.83 | 
3 | CCC(NC(C)C)C(O)c1ccc(O)c(O)c1 (stereo not given) | 14.1 | 
4 | CC(N)(Cc1ccc(O)cc1)C(=O)O (stereo not given) | -1.69 | 
5 | O=C(Nc1ccc2c(c1)CCN(Cc1ncn[nH]1)C2)c1ccccc1-c1ccc(C(F)(F)F)cc1 | -13.9 | 
6 | c1ccc(C2CN3CCSC3=N2)cc1 (stereo not given) | -3.28 | 
7 | CC1CCN=C(N)S1 (stereo not given) | 15.7 | 
8 | COc1ccc(CCn2nnnc2C2(c3ccc(C)cc3)CC2)cc1 | 2.87 | 
9 | N=C(N)c1ccc(OCCCCCOc2ccc(C(=N)N)cc2)cc1 (tested in a mixture with another compound) | -2.46 | 
10 | COc1ccc(-c2ccc(N)[n+](CCCC(=O)O)n2)cc1 | 7.64 | 
11 | C[C@H](Cc1ccccc1)Nc1ncnc2c1ncn2[C@@H]1O[C@H](CO)C(O)[C@H]1O (stereo not given in full) | -0.203 | 
12 | COc1ccccc1CNCCCCCCNCCCCCCCCNCCCCCCNCc1ccccc1OC | 3.45 | 
13 | Cc1ccccc1/C=C/C1=NCCN1 | -14.6 | 
14 | C[C@@H](NCCc1ccc(O)cc1)[C@@H](O)c1ccc(O)cc1 | 12.4 | 
15 | N[C@H](CCCP(=O)(O)O)C(=O)O | 5.51 | 
16 | Cc1cc(NC(=O)Nc2ccc3c(ccn3C)c2)sn1 | 2.36 | 
17 | CCCN(CCc1ccccc1)C1CCc2c(O)cccc2C1 (stereo not given) | -7.73 | 
18 | CC(=O)O[C@H]1C[C@@H]2CC[C@@H]3[C@H](CC[C@@]4(C)[C@H]3C[C@H]([N+]3(C)CCCCC3)[C@@H]4OC(C)=O)[C@@]2(C)C[C@@H]1[N+]1(C)CCCCC1 | 8.19 | 
19 | NC(=O)CC[C@H](N)C(=O)O | 4.18 | 
20 | N#Cc1cc([N+](=O)[O-])c2sc(C(N)=O)[n+]([O-])c2c1 | -13.5 | 

Row | SMILES | viability change, negative = cytotoxic [%] | Potency
21 | CC(C)NC[C@H](O)c1ccc(O)c(O)c1 |  | inactive
22 | N[C@H](C(=O)O)[C@H](Cc1ccccc1)C(=O)O | -1.1 | 
23 | NCCCS(=O)(=O)O | -17.2 | 
24 | CN1[C@@H](CC(=O)c2ccccc2)CCC[C@H]1C[C@H](O)c1ccccc1 | -5 | 
25 | O=c1c(O)c(-c2cc(O)c(O)c(O)c2)oc2cc(O)cc(O)c12 | -10.6 | 
26 | NC(=O)c1cccc(N)c1 | 8.92 | 
27 | O=S(=O)(c1cccc2c(Cl)cccc12)N1CCCNCC1 | -2.83 | 
28 | COc1ccccc1N1CCN(CCCCN2C(=O)c3ccccc3C2=O)CC1 | -8.93 | 
29 | CCCCCCCCCCCCCCSCC(=O)O | 1.44 | 
30 | Oc1ccc2ccccc2c1SSc1c(O)ccc2ccccc12 | -13.6 | 
31 | CCCCCC[C@@H]([C@@H](C)O)n1cnc2c(N)ncnc21 | 6.41 | 
32 | COc1ccccc1N1CCN(CCN(C(=O)c2ccc(F)cc2)c2ccccn2)CC1 | -1.46 | 
33 | O=c1ccc2ccc(O)c(O)c2o1 | -15.9 | 
34 | N=c1c[n+](N2CCOCC2)[n-]o1 |  | inactive
35 | O=c1[nH]c2cc([N+](=O)[O-])c([N+](=O)[O-])cc2[nH]c1=O | -12.9 | 
36 | Nc1ncnc2c1nc(Br)n2C1OC2COP(=O)(O)O[C@@H]2C1O (stereo not given in full) | 10.3 | 
37 | O=C(CCSCc1ccco1)NNC(=O)N1Cc2ccccc2Oc2ccc(Cl)cc21 | -14.1 | 
38 | CC[n+]1c(/C=C/C=C2/N(C)c3ccccc3C2(C)C)sc2ccccc21 |  | 9.08 µM (active)
39 | CN1C2CCC1CC(OC(=O)c1c[nH]c3ccccc13)C2 (stereo not given) | 3.65 | 
40 | O=Nc1ccc2oc(=O)ccc2c1 | 0.704 | 
